Assay outcomes from PubChem BioAssay.
Hits are enriched below; roughly 21% of the tested compounds scored in any of these assays.
ClpP mod: qHTS Assay for Activators of ClpP; purified B. subtilis ClpP, FRET peptide cleavage, 20 min; AID 651965, 2013; Potency, µM (top dose mostly 57.5 µM), without a hit: at the top dose activity change, negative = active; actives 1.9% (n = 340,000); active = well fitted falling curve with a large enough effect; inconclusive = small, poorly fitted or top-dose-only effect; inactive = no such curve, though single readings can be large or run the other way; also: potency is read from the fitted curve at half-maximal effect; the source files actives as falling curves though it sought activators and does not explain the sign; nearly all actives have a fitted effect of over 65% in size
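Purified B. subtilis ClpP, 10 microg/mL final in Tris/HCl pH8 with KCl, BSA, glycerol and Tween-20, cleaved an Abz/nitrotyrosine-quenched decapeptide. Fluorescence (ex 320, em 430) was read at 0 and 20 min at room temperature. Delta was normalized to 5.8 microM ADEP and DMSO/no-enzyme controls.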
D3 ag: qHTS of D3 Dopamine Receptor Agonist: qHTS. D(3) dopamine receptor (Homo sapiens), P35462. D3R DiscoveRx beta-arrestin cells, luminescence, 90 min. max activation, %. actives 0.58% (n = 410,000); in the data active = max activation above about 30%; also: 0% is about no effect
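Agonist mode: compounds and dopamine controls were applied to plated cells for 90 min at 37 degrees C after an overnight attachment at 1500 cells/well. Luminescent read-out followed 30 - 60 minutes at room temperature with DiscoveRx detection reagent.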
TDP1 cell noCPT: qHTS for Inhibitors of human tyrosyl-DNA phosphodiesterase 1 (TDP1): qHTS in cells in absence of CPT. DT40 Tdp1-/- hTDP1 cells, no CPT, ATP luminescence, 48 h. AID 686978, 2013. Potency, µM (series often up to 46.2 µM), inactives show at the top dose activity change, negative = growth inhibition, actives largely listed as inhibitors. actives 15% (n = 420,000); also: potency is read from the fitted curve at half-maximal effect; % is scaled to controls: 0 for no effect and ±100 for the full control effect; nearly all actives have a fitted effect of over 55% in size
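Camptothecin absent (DMSO only). Human TDP1-complemented DT40 knockout cells, 400 cells/well, 37 °C for minimum 48 hr; ATP measured via CellTiter-Glo, 30 min dark incubation, luminescence.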
IL-1B inflam inh: qHTS for Inhibitors of Inflammasome Signaling: IL-1-beta AlphaLISA Primary Screen | THP-1 LPS/ATP IL-1B secretion, AlphaLISA, 16 h; active compounds read low | activity change, % at 57.5 µM | actives 4.7% (n = 360,000); in the data active = activity change below about -50%; inconclusive = mostly about -30% to -49%; also: % is scaled to controls: 0 for no effect and ±100 for the full control effect
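Secreted IL-1B measured by AlphaLISA bead assay after 16 h compound exposure of THP-1 cells; compounds (final up to 57.5 uM) added 1 h before LPS (250 ng/mL) and ATP (1.25 mM) stimulation; lower signal means less secretion.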
DRD3 antagonist: qHTS of D3 Dopamine Receptor Antagonist: qHTS. D3R cells, DiscoveRx beta-arrestin luminescence, antagonist mode; active compounds read low. actives 2.5% (n = 360,000). D(3) dopamine receptor (Homo sapiens), P35462. AID 652054, 2013. max response, negative = inhibition, %; in the data active = max response below about -50%; inconclusive = no clear call, values can overlap the other calls; also: % is scaled to controls: 0 for no effect and ±100 for the full control effect
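Cells plated overnight at 1500 cells/well, then exposed to library compounds with dopamine controls for 90 minutes at 37 degrees C. DiscoveRx reagent added for 30–60 minutes at room temperature; luminescence read, quantitative HTS format.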
DT40 TDP1 CPT: qHTS for Inhibitors of human tyrosyl-DNA phosphodiesterase 1 (TDP1): qHTS in cells in presence of CPT; chicken DT40 Tdp1-/-;hTDP1 cells + 20 nM CPT, ATP luminescence, 48 h; Potency, µM (series often up to 46.2 µM), without a hit: top-dose activity change, negative = growth inhibition, actives largely listed as inhibitors; actives 12% (n = 420,000); also: potency is read from the fitted curve at half-maximal effect; % is scaled to controls: 0 for no effect and ±100 for the full control effect; nearly all actives have a fitted effect of over 55% in size
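Cell growth measured by CellTiter-Glo luminescence after a minimum 48 h, 37 C compound exposure with 20 nM CPT in Tdp1-knockout DT40 cells stably expressing hTDP1, seeded 400/well; qHTS titration format.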
Starred values were filed as active, the others as inactive; ! = not confirmed by another sample. Unless noted, calls follow the shape of the dose curve; as a rule, active = well fitted inhibition curve with a large enough effect; inconclusive = small, poorly fitted or top-dose-only effect; inactive = flat fitted curve, though single readings scatter.

Screening Cc1cc2oc(=O)c(CC(=O)O)c(C)c2c2occ(-c3ccccc3)c12 returned ClpP mod 32µM*, D3 ag -8, TDP1 cell noCPT 0% and DT40 TDP1 CPT -10%.
`Cc1ccccc1OCCSc1nc2ccc(NC(=O)c3cccs3)cc2s1` gave ClpP mod 14µM*, D3 ag -8, TDP1 cell noCPT 18µM* and DT40 TDP1 CPT 23µM*.
Screening COc1ccc2nc(NC(C)=O)sc2c1 returned ClpP mod 1%, D3 ag 8, TDP1 cell noCPT inconclusive, IL-1B inflam inh -12, DRD3 antagonist 11 and DT40 TDP1 CPT inconclusive.
`CCOc1ccc(S(=O)(=O)Nc2cccc(C(=O)NCC(c3ccc(OC)cc3)N3CCOCC3)c2)cc1` (centres undefined) gave ClpP mod -1%, D3 ag -13, TDP1 cell noCPT -30%, IL-1B inflam inh 0, DRD3 antagonist -25 and DT40 TDP1 CPT -27%.
Screening Cc1ccc(CNC(=O)Cn2c(=O)cc(C)c3c(C)nn(-c4cccc(F)c4)c32)cc1 returned ClpP mod -6%, D3 ag 1, TDP1 cell noCPT -1% and DT40 TDP1 CPT 2%.
For COc1ccc(CC(=O)NCC(c2ccc(N(C)C)cc2)N2CCOCC2)cc1OC (centres undefined) the results were ClpP mod 0%, D3 ag 6, TDP1 cell noCPT inconclusive and DT40 TDP1 CPT inconclusive.
Cc1onc(C(=O)N2CCOCC2)c1[N+](=O)[O-] was read as ClpP mod 0%, D3 ag -1, TDP1 cell noCPT 1%, IL-1B inflam inh -8, DRD3 antagonist 25 and DT40 TDP1 CPT -5%.
`COc1c(Cl)cc(Cl)cc1/C=C(\C#N)c1nc2ccccc2[nH]1` gave ClpP mod 20µM* and D3 ag -16.
For O=C(NCCS(=O)(=O)NCC1CCCO1)c1ccccc1 (centres undefined) the results were D3 ag -5, TDP1 cell noCPT -16%, IL-1B inflam inh -4, DRD3 antagonist 0 and DT40 TDP1 CPT 6%.
`CCC(CC)CN1CCC(CN2C(=S)NC[C@@H]2[C@@H](C)CC)CC1` gave ClpP mod 0%, D3 ag -35, TDP1 cell noCPT -8%, IL-1B inflam inh -2, DRD3 antagonist -4 and DT40 TDP1 CPT 11%.
For Cc1ccc(CN2CCC(CO)(CC3CCCCO3)CC2)o1 (centres undefined) the results were D3 ag -13, TDP1 cell noCPT -2%, IL-1B inflam inh -3, DRD3 antagonist -63* and DT40 TDP1 CPT 16%.
O=C(CCNC(=O)C1CCN(S(=O)(=O)c2ccccc2)CC1)NCc1ccc(Cl)c(Cl)c1 was read as ClpP mod 4%, D3 ag -4, TDP1 cell noCPT inconclusive, IL-1B inflam inh 2, DRD3 antagonist 4 and DT40 TDP1 CPT inconclusive.
`Cc1cccc(COCC(Cc2ccccc2)N2CCN(C(=O)c3ccc(C(F)(F)F)cc3)CCC2=O)c1` (centres undefined) gave ClpP mod 1%, D3 ag 6, TDP1 cell noCPT 21µM*, IL-1B inflam inh -76*, DRD3 antagonist 20 and DT40 TDP1 CPT 23µM*.
`CC(NC(=O)COc1ccccc1)C(=O)N1CCN(c2ccccc2)CC1` (centres undefined) gave ClpP mod -1%, D3 ag 2, TDP1 cell noCPT inconclusive, IL-1B inflam inh -15, DRD3 antagonist -14 and DT40 TDP1 CPT -7%.
For COc1ccccc1NS(=O)(=O)c1cccc(NC(=O)Cc2cccs2)c1 the results were ClpP mod -4%, D3 ag 5, TDP1 cell noCPT 26µM*, IL-1B inflam inh -4, DRD3 antagonist -6 and DT40 TDP1 CPT inconclusive.
Cc1cccc(C)c1OCCNC(=O)C(=O)NCc1ccco1 was read as D3 ag -10, TDP1 cell noCPT 2.3µM*, IL-1B inflam inh 47, DRD3 antagonist 9 and DT40 TDP1 CPT 1.8µM*.
`CC(=O)c1cccc(NC(=O)COc2ccccc2C(=O)Nc2ccccc2)c1` gave ClpP mod -4%, TDP1 cell noCPT inconclusive and DT40 TDP1 CPT inconclusive.
Cc1ccc(C(=O)Nc2c(-c3ccccc3)nc3ccccn23)cc1C was read as ClpP mod 1%, D3 ag -4, TDP1 cell noCPT inconclusive and DT40 TDP1 CPT -6%.
For Cn1c(=O)c2nc(-c3ccccc3)c(-c3ccccc3)nc2n(C)c1=O the results were ClpP mod -9%, D3 ag 1, TDP1 cell noCPT 21µM*, IL-1B inflam inh -1, DRD3 antagonist 13 and DT40 TDP1 CPT inconclusive.
Screening CCOC(=O)C(Cc1ccccc1)NC(=O)CCc1c(C)nc2nc(C)nn2c1C (centres undefined) returned ClpP mod -2%, D3 ag 5, TDP1 cell noCPT 23µM*!, IL-1B inflam inh inconclusive, DRD3 antagonist inconclusive and DT40 TDP1 CPT inconclusive.
Cc1ccc(NC(=O)CCC(=O)N2CCSc3ccccc32)cc1Cl was read as ClpP mod -1%, D3 ag -36, TDP1 cell noCPT inconclusive and DT40 TDP1 CPT 16µM*.
Cc1cc(C)cc(NC(=O)c2ccc3c(c2)nnn3C2CCCC2)c1 was read as ClpP mod inconclusive, D3 ag -23, TDP1 cell noCPT 1.5µM* and DT40 TDP1 CPT 1.3µM*.
`COc1cccc(C(=O)NC(=S)N2c3ccccc3CC2C)c1OC` (centres undefined) gave D3 ag -7, TDP1 cell noCPT inconclusive, IL-1B inflam inh 5, DRD3 antagonist 1 and DT40 TDP1 CPT -1%.
Screening CN(CCC#N)c1ccc(C=C(C#N)c2ccc(Br)cc2)cc1 returned ClpP mod 1%, D3 ag 3, TDP1 cell noCPT inconclusive, IL-1B inflam inh -20, DRD3 antagonist 14 and DT40 TDP1 CPT inconclusive.
